Results from PubChem BioAssay (Tox21).
Values without a mark were called inactive. Calls come from the whole dose curve.
% is set by controls: 0 for no effect and ±100 for the full control effect.

What follows are compounds tested against Muscarinic acetylcholine receptor M1 (Homo sapiens) (UniProt P11229) (assay: Cholinergic receptor muscarinic 1 (CHRM1) small molecule agonists, cell-based qHTS assay (AID 1963589; note: nearly all actives have a fitted effect of over 35% in size)). Settings: CHRM1-CHO cells, agonist mode, calcium flux fluorescence; series mostly up to 76.8 µM; activation: at the top concentration.
Sequence of Muscarinic acetylcholine receptor M1 (Homo sapiens) (P11229 whole entry, looked up): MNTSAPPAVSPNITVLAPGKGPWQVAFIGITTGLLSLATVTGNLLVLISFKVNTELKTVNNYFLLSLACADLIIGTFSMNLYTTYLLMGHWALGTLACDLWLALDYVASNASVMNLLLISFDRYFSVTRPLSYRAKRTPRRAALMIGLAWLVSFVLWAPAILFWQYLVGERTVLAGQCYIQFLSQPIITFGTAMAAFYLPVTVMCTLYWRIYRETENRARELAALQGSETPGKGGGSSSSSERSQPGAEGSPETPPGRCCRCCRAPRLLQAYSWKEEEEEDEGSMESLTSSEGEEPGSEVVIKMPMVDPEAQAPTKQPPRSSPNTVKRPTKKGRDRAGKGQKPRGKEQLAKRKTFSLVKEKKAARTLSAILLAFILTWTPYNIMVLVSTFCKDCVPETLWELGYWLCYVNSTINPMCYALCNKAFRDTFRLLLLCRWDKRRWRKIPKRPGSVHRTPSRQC
From the text: National Center for Advancing Translational Sciences [NCATS]
Division of Preclinical Innovation [DPI]
U.S. Environmental Protection Agency [EPA]
National Institutes of Environmental Health Sciences [NIEHS]
National Toxicology Program [NTP]
U.S. Food and Drug Administration [FDA]
The CHRM1 is a muscarinic receptor. This receptor plays a crucial role in learning and memory processes and has long been identified as a promising therapeutic target for the improvement of cognitive decline in Alzheimer's disease (AD). The CHRM1-CHO cell line stably expressing human muscarinic acetylcholine receptor M1 (CHRM1) can be used for screening agonists and antagonists of interactions between CHRM1 and its ligands. The CHRM1-CHO Calcium Flux Assay is a homogeneous fluorescence-based assay for detecting the intracellular calcium level using FDSS kinetic plate reader system.
CHRM1-CHO cells were dispensed at 1000 cells/3uL/well in 1536-well black-clear bottom plates using a Multidrop Dispenser. After the assay plates were incubated at a 37 C/5% CO2 incubator for 18 h, 3 uL of Dye Loading Buffer was transferred to the assay plate by a Flying Reagent Dispenser. The assay plates were incubated at 37 C for 1h. For agonist mode, 23 nL of compounds dissolved in DMSO, positive controls or DMSO only was transferred to the assay plate by a pin tool. […] Each test compound was measured at 15 concentrations in three independent runs.
C=CC(=C)CC/C=C(\C)CCC=C(C)C gave an activation of -0.116% [at 15.8 µM].
O=C(O)C[C@H](O)C[C@H](O)/C=C/c1c(C2CC2)nc2ccccc2c1-c1ccc(F)cc1 gave an activation of -0.297% [at 15.8 µM].
In the case of CC1(C)CC(N)CC(C)(C)N1, the “activation” value is reported as -0.547%.
COc1ccc(-c2cc(=O)c3c(O)cc(O[C@@H]4O[C@H](CO[C@@H]5O[C@@H](C)[C@H](O)[C@@H](O)[C@H]5O)[C@@H](O)[C@H](O)[C@H]4O)cc3o2)cc1O was tested, and the “activation” value was -0.239% [at 35.3 µM].
For Cc1ccc(=O)n(-c2ccccc2)c1, the “activation” value was -0.309% [at 35.3 µM].
With OCC(F)(F)F the “activation” value was -0.171%.
With CC(C)COC(=O)c1ccccc1 the “activation” value was 0.998%.
In the case of CCOc1ccc([N+](=O)[O-])cc1, the “activation” value is reported as 3.69%.
With CCN(CC)CCNC(=O)c1cc(Br)c(N)cc1OC the “activation” value was -0.212% [at 35.3 µM].
With CCCCCCCCCCCCCCCCC(=O)O the “activation” value was -0.202% [at 35.3 µM].
In the case of CCCCC(CC)C(=O)OC(C)C (stereo not given), the “activation” value is reported as 0.103%.
CCCCCCCC(C)=O was tested, and the “activation” value was 0.491%.
For CCCCCCCCCCCCCCCC[N+](C)(C)CCN(Cc1ccc(OC)cc1)c1ncccn1, the “activation” value was -0.0901% [at 35.3 µM].
With CC(C)CCOC(=O)CC(C)C the “activation” value was -0.273%.
For O=C(O)C(=O)Cc1c[nH]c2ccccc12, the “activation” value was 15.1%.
In the case of CC(C)C[C@H](NC(=O)OCC1c2ccccc2-c2ccccc21)C(=O)O, the “activation” value is reported as -0.0917%.
With CCCCCCCCOCCCN the “activation” value was 1.96%.
With CN1CCN(C2=Nc3ccccc3Sc3ccc(Cl)cc32)CC1 the “activation” value was 0.0241% [at 35.3 µM].
CNC(=O)c1ccccc1 was tested, and the “activation” value was 0.309%.
In the case of BrC(Br)C(Br)Br, the “activation” value is reported as -1.19%.
CCC(C(=O)OCCN(CC)CC)c1ccccc1 (stereo not given) was tested, and the “activation” value was 0.774% [at 35.3 µM].
COC(=O)CCCCC(CCSS/C(CCO)=C(\C)N(C=O)Cc1cnc(C)nc1N)SC(C)=O (stereo not given) was tested, and the “activation” value was -0.0997% [at 35.3 µM].
In the case of CNCc1ccccc1, the “activation” value is reported as 1.23% [at 35.3 µM].
In the case of CCC(=O)O[C@]1(C(=O)SCF)[C@H](C)C[C@H]2[C@@H]3C[C@H](F)C4=CC(=O)C=C[C@]4(C)[C@@]3(F)[C@@H](O)C[C@@]21C, the “activation” value is reported as 0.789% [at 35.3 µM].
[O-][n+]1cccc(/C(Cl)=N/OC[C@@H](O)CN2CCCCC2)c1 was tested, and the “activation” value was -0.324% [at 35.3 µM].
In the case of ONc1ccccc1, the “activation” value is reported as 1.03%.
With O=Cc1ccc(F)c(Br)c1 the “activation” value was 2.32%.
Cc1cccc(C)c1NC(=O)CN1CCCC1 was tested, and the “activation” value was -0.604% [at 35.3 µM].
With c1ccc(C[P+](c2ccccc2)(c2ccccc2)c2ccccc2)cc1 the “activation” value was -1.17%.
For C[C@H](N)C(=O)N[C@@H](C)C(=O)NC1[C@H]2CN(c3nc4c(cc3F)c(=O)c(C(=O)O)cn4-c3ccc(F)cc3F)C[C@@H]12 (stereo not given in full), the “activation” value was 0.0894% [at 35.3 µM].
Cc1c(C(C)C)c(=O)n(-c2ccccc2)n1C was tested, and the “activation” value was -1.01% [at 35.3 µM].
In the case of CC[N+](C)(CC)CCOC(=O)C(O)(c1ccccc1)C1CCCCC1 (stereo not given), the “activation” value is reported as -0.0827% [at 35.3 µM].
COCC(=O)Nc1c(I)c(C(=O)NCC(O)CO)c(I)c(C(=O)N(C)CC(O)CO)c1I (stereo not given) was tested, and the “activation” value was 0.0264% [at 35.3 µM].
In the case of C=C1CC[C@H]2O[C@]2(C)CC[C@@H]2[C@@H]1CC2(C)C, the “activation” value is reported as 0.382%.
In the case of Cc1nc2ccccc2n1Cc1ccc(Cl)cc1, the “activation” value is reported as 1.01% [at 35.3 µM].
CN1CCN(c2c(F)cc3c(=O)c(C(=O)O)cn4c3c2OCN4C)CC1 gave an activation of -0.139% [at 15.8 µM].
OC1(c2ccc(Cl)c(C(F)(F)F)c2)CCN(CCCC(c2ccc(F)cc2)c2ccc(F)cc2)CC1 was tested, and the “activation” value was 1.8% [at 35.3 µM].
With Cc1c(C)c([N+](=O)[O-])c(C(C)(C)C)c([N+](=O)[O-])c1C the “activation” value was -0.658%.
With C=CC(=O)OCC(CO)(COCC(COC(=O)C=C)(COC(=O)C=C)COC(=O)C=C)COC(=O)C=C the “activation” value was -1.26%.
With Cc1cc(CCCOc2c(C)cc(-c3noc(C(F)(F)F)n3)cc2C)on1 the “activation” value was -0.282% [at 35.3 µM].
